Experimental findings from PubChem BioAssay (NCI) are described below.

SMILES strings stand for the structures. About 83,000 compounds went through this panel and 20% of them were active in at least one assay; those are over-represented in the sample as a whole.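 96-well plates, one dose, 48 hours. Percent growth reported; active if below 10.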 A number with no mark means an inactive call. Calls of active or inactive are those of the source.

What all share (test): NCI-60 one-dose screen, 48 h (100 = growth as untreated, 0 = no growth, -100 = all killed)
One assay deals with SK-MEL-2 melanoma. The note with it: 10 µM.
Another assay deals with EKVX NSCLC. The note with it: 10 µM unless noted.
For another assay, the system named is SN12C renal. The note with it: 10 µM unless noted.
A further assay relates to UO-31 renal. The note with it: 10 µM unless noted.
Another assay concerns TK-10 renal. The note with it: 10 µM unless noted.
The test system of a further assay is ACHN renal. The note with it: 10 µM unless noted.
Another assay relates to A498 renal. The note with it: 10 µM unless noted.
In another assay the test system is CCRF-CEM leukemia. The note with it: 10 µM unless noted.
Another assay concerns MOLT-4 leukemia. The note with it: 10 µM unless noted.
Another assay concerns SR leukemia. The note with it: 10 µM unless noted.
The test system of a further assay is RPMI-8226 leukemia. The note with it: 10 µM unless noted.
Another assay has as its system OVCAR-8 ovarian. The note with it: 10 µM unless noted.
The test system of another assay is OVCAR-5 ovarian. The note with it: 10 µM unless noted.
The subject of another assay is OVCAR-4 ovarian. The note with it: 10 µM unless noted.
A further assay relates to SK-OV-3 ovarian. The note with it: 10 µM unless noted.
In another assay the test system is IGROV1 ovarian. The note with it: 10 µM unless noted.
For a further assay, the system named is OVCAR-3 ovarian. The note with it: 10 µM unless noted.
The subject of a further assay is HS 578T breast. The note with it: 10 µM.
The subject of a further assay is NCI/ADR-RES ovarian. The note with it: 10 µM unless noted.

On to `C[C@@H](C[C@H](CCO)c1cc(C(F)(F)F)cc(C(F)(F)F)c1)c1ccc2ccccc2c1`, for which the growth is 82.2% in the assay on SK-MEL-2 melanoma; 81.3% in the assay on EKVX NSCLC; 96.4% with SN12C renal; 79% in the assay on UO-31 renal; 95% in the assay on TK-10 renal; 98.7% in the assay on ACHN renal. For the same compound, the growth in the assay on A498 renal is 120%; in the assay with CCRF-CEM leukemia, 84.2%; with MOLT-4 leukemia, 71%; in the assay on SR leukemia, 30.6%; in the assay on RPMI-8226 leukemia it was 79.3%; with OVCAR-8 ovarian, 102%. Further, the growth with OVCAR-5 ovarian was 106%; with OVCAR-4 ovarian it was 94.6%; with SK-OV-3 ovarian, 98.3%; with IGROV1 ovarian, 75.3%; in the assay with OVCAR-3 ovarian, 81%; in the assay with HS 578T breast, 106%. Also, in the assay on NCI/ADR-RES ovarian, the growth is 85.3%.

As for `C=CC(=O)N(C)[C@H]1C[C@H]2OC(C)(C1OC)n1c3ccccc3c3c4c(c5c6ccccc6n2c5c31)C(=O)NC4` (stereo not given in full), the growth in the assay with SK-MEL-2 melanoma is -24.6% (active); in the assay with EKVX NSCLC, 17.9%; in the assay on SN12C renal it was 6.85% (active); with UO-31 renal, -30.5% (active); with TK-10 renal, -2.16% (active); with ACHN renal, 12.9%. The growth in the assay with A498 renal was -38.7% (active); with CCRF-CEM leukemia it was -7.8% (active); with MOLT-4 leukemia, -40.1% (active); in the assay with SR leukemia, -25.3% (active); in the assay with RPMI-8226 leukemia, -11.3% (active); with OVCAR-8 ovarian, 3.41% (active). Also, the growth in the assay with OVCAR-5 ovarian is 28.9%; in the assay with OVCAR-4 ovarian, 42.2%; with SK-OV-3 ovarian, -21.3% (active); with IGROV1 ovarian, 13.7%; in the assay with OVCAR-3 ovarian it was -11.1% (active); in the assay with HS 578T breast, -14.9% (active). In the assay with NCI/ADR-RES ovarian, the growth is -1.79% (active).

For the compound `COC(=O)[C@@H](C)CNS(=O)(=O)N(c1cc(C(F)(F)F)cc(C(F)(F)F)c1)C1CCN(Cc2ccc(F)cc2)CC1`, the growth in the assay with SK-MEL-2 melanoma is 81.7%; with EKVX NSCLC it was 74.6%; in the assay on SN12C renal, 36.8%; in the assay on UO-31 renal it was 44%; in the assay on TK-10 renal it was 89%; in the assay on ACHN renal, 86.4%. In addition, the growth was 66% in the assay on A498 renal; 56.6% with CCRF-CEM leukemia; 58.2% with MOLT-4 leukemia; 26.7% in the assay on SR leukemia; 67.3% in the assay on OVCAR-8 ovarian; 76.1% with OVCAR-5 ovarian. Also, the growth with OVCAR-4 ovarian was 73.4%; in the assay on SK-OV-3 ovarian it was 76.2%; in the assay with IGROV1 ovarian, 54.7%; with OVCAR-3 ovarian, 56.7%; in the assay on HS 578T breast, 90.7%; in the assay with NCI/ADR-RES ovarian it was 51%.

Consider `Nc1cc2c(cc1Br)-c1c(C(=O)O)cccc1C2O` (stereo not given), for which the growth with SK-MEL-2 melanoma was 131%; in the assay with EKVX NSCLC it was 88.3%; in the assay with SN12C renal it was 109%; in the assay on UO-31 renal, 102%; in the assay with TK-10 renal it was 117%; in the assay on ACHN renal, 108%. The growth was 129% with A498 renal; 124% with CCRF-CEM leukemia; 115% in the assay with MOLT-4 leukemia; 109% with SR leukemia; 107% in the assay with OVCAR-8 ovarian; 102% in the assay on OVCAR-5 ovarian. Moreover, the growth is 103% in the assay with OVCAR-4 ovarian; 110% in the assay on SK-OV-3 ovarian; 98.6% in the assay with IGROV1 ovarian; 147% with OVCAR-3 ovarian; 143% with HS 578T breast; 118% in the assay with NCI/ADR-RES ovarian.

In the case of `C=CC[n+]1c(/C=C/C=C2\N(C)c3ccccc3C2(C)C)sc2ccc(OC)cc21`, the growth in the assay on SK-MEL-2 melanoma was -13.4% (active); in the assay with EKVX NSCLC it was 10.9%; in the assay with SN12C renal it was 11.7%; in the assay with UO-31 renal, 13.7%; in the assay with TK-10 renal, 32.8%; in the assay with ACHN renal, 10.8%. The growth in the assay with A498 renal was 17.7%; in the assay on CCRF-CEM leukemia it was 21.5%; with MOLT-4 leukemia, 10.2%; with SR leukemia it was 11.7%; in the assay on RPMI-8226 leukemia, 1.33% (active); with OVCAR-8 ovarian, 12.2%. The growth was 22.4% in the assay on OVCAR-5 ovarian; 25.1% in the assay on OVCAR-4 ovarian; -13.8% (active) in the assay with SK-OV-3 ovarian; 40.9% in the assay with IGROV1 ovarian; 13.3% with OVCAR-3 ovarian; 53.6% with HS 578T breast. Besides, in the assay with NCI/ADR-RES ovarian, the growth was 71.7%.

With `Cc1cc2c(-c3nc4ccccn4c3Nc3cccc4ccccc34)c(O)c(O)cc2c(O)c1-c1c(C)cc2c(-c3nc4ccccn4c3Nc3cccc4ccccc34)c(O)c(O)cc2c1O`, the growth with SK-MEL-2 melanoma is 38.3%; in the assay with EKVX NSCLC, 51.4%; in the assay with SN12C renal, 16.7%; in the assay on UO-31 renal it was 44%; in the assay on TK-10 renal it was 50.9%; in the assay on ACHN renal, 49.2%. Also, the growth with A498 renal is 29.6%; in the assay with CCRF-CEM leukemia, 27.3%; with MOLT-4 leukemia, 31.2%; in the assay with SR leukemia, 27.5%; in the assay with RPMI-8226 leukemia, 14.5%; in the assay on OVCAR-8 ovarian, 39.8%. Further, the growth is 66.8% in the assay on OVCAR-5 ovarian; 56% in the assay with OVCAR-4 ovarian; 24.2% in the assay on SK-OV-3 ovarian; 47.8% with IGROV1 ovarian; 68.3% with OVCAR-3 ovarian; 39.7% in the assay on HS 578T breast. In addition, the growth in the assay with NCI/ADR-RES ovarian was 81.6%.

Regarding `C=CC[n+]1c(/C=C2\Sc3ccccc3N2C)sc(-c2ccccc2)c1-c1ccccc1`, the growth was -15.5% (active) in the assay with SK-MEL-2 melanoma; 16.5% in the assay on EKVX NSCLC; 8.01% (active) in the assay on SN12C renal; 6.58% (active) in the assay on UO-31 renal; -6.28% (active) in the assay on TK-10 renal; 8.86% (active) with ACHN renal. Moreover, the growth in the assay with A498 renal is 7.29% (active); with CCRF-CEM leukemia, 23.2%; in the assay with MOLT-4 leukemia, -4.71% (active); in the assay with SR leukemia it was 1.88% (active); with RPMI-8226 leukemia it was 0.0474% (active); in the assay on OVCAR-8 ovarian it was 15.1%. Moreover, the growth with OVCAR-5 ovarian is 21.9%; in the assay with OVCAR-4 ovarian it was 23.8%; in the assay on SK-OV-3 ovarian it was -15% (active); in the assay on IGROV1 ovarian, 36.7%; in the assay on OVCAR-3 ovarian it was 15.1%; with HS 578T breast it was 56.9%. For the same compound, in the assay on NCI/ADR-RES ovarian, the growth is 85%.

In the case of `CC(C)C1CCC(C)C(C2(C#N)C(N)=NC(N)=C2C#N)C1=O` (stereo not given), the growth in the assay on SK-MEL-2 melanoma is 109%; with EKVX NSCLC, 94.4%; in the assay on SN12C renal, 100%; with UO-31 renal, 80.2%; with TK-10 renal, 115%; in the assay with ACHN renal, 107%. Moreover, the growth was 105% in the assay with A498 renal; 103% in the assay with CCRF-CEM leukemia; 96.1% in the assay with MOLT-4 leukemia; 102% in the assay with SR leukemia; 89% in the assay on RPMI-8226 leukemia; 106% in the assay on OVCAR-8 ovarian. Further, the growth was 103% with OVCAR-5 ovarian; 90.8% in the assay on OVCAR-4 ovarian; 107% with SK-OV-3 ovarian; 94.4% in the assay on IGROV1 ovarian; 98% in the assay on OVCAR-3 ovarian; 101% in the assay with HS 578T breast. Also, the growth with NCI/ADR-RES ovarian was 97.1%.
